According to PubChem BioAssay AID686978 (National Center for Advancing Translational Sciences (NCATS), 2013):
Hit rate of the full screen: of about 420,000 compounds, about 64,000 (15%) were called active. About 27% were inconclusive and are not listed. Calls follow the shape of the dose curve; as a rule, active = well fitted inhibition curve with a large enough effect; inconclusive = small, poorly fitted or top-dose-only effect; inactive = flat fitted curve, though single readings scatter. The list is a sample of the results. Entries that show only a call come without a potency. Peptide text beside a SMILES is read from it.

experiment: qHTS for Inhibitors of human tyrosyl-DNA phosphodiesterase 1 (TDP1): qHTS in cells in absence of CPT; details: DT40 Tdp1-/- hTDP1 cells, no CPT, ATP luminescence, 48 h; activity change, negative = growth inhibition: at 46.2 µM (top of the series); also: nearly all actives have a fitted effect of over 55% in size
In short: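 Chicken DT40 Tdp1-/- cells stably complemented with human TDP1 were seeded at 400 cells/well with DMSO in place of 20 nM camptothecin. After compound pinning, cells grew at least 48 hr at 37 °C; viability read by CellTiter-Glo luminescence.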
Potency is read from the fitted curve at half-maximal effect.

**Q.** For CCOCCCN1C(=O)C2C(C(=O)Nc3ccc(OCC)cc3)C3C=CC2(O3)C1C(=O)NC1CCCCC1 (stereo not drawn), which Potency is on record?
**A.** inactive

**Q.** Which Potency does the source give for COc1cccc(NC(=O)N2CCC(NC(=O)C(Cc3cccc(C)c3)NC(C)=O)CC2)c1 (stereo not drawn) here?
**A.** inactive

**Q.** For O=C(Nc1ccc(N2CCCC2=O)cc1)c1cncc(Br)c1, which Potency is on record?
**A.** inactive

**Q.** Which Potency does the source give for FC(F)(F)c1cccc(-c2cn[nH]c2C2CCCN(Cc3cccn3-c3ccccn3)C2)c1 (stereo not drawn) here?
**A.** inactive

**Q.** Which Potency does the source give for COc1cc(NC(=O)NCC2CCN(Cc3ccc(C)cc3)CC2)cc(OC)c1OC here?
**A.** inactive

**Q.** For COC(=O)N1CCC2(CCCN(c3ccncc3)C2)CC1, which Potency is on record?
**A.** inactive

**Q.** With COCCn1c(C)cc(C(=O)COC(=O)/C=C/c2cccc(OC)c2)c1C as the compound, how does the Potency read?
**A.** inactive

**Q.** Which Potency does the source give for O=[N+]([O-])c1ccc(C(S(=O)(=O)Cc2ccccc2)S(=O)(=O)Cc2ccccc2)cc1 here?
**A.** 18.4 µM (active)

**Q.** Which Potency does the source give for CCCCNC(=O)N(O)C1N(/N=C/c2ccccc2O)C(=S)SC1(C)C (stereo not drawn) here?
**A.** inactive

**Q.** For NS(=O)(=O)c1ccc(NC(=O)COC(=O)c2ccc(Cl)nc2)cc1, which Potency is on record?
**A.** inactive

**Q.** With CCCCN(C)CCCNC(=O)CN1N=C(c2ccc(OC)cc2)CCC1=O as the compound, how does the Potency read?
**A.** inactive

**Q.** For COc1ccc(-c2cc(C(F)(F)F)nc(SCC(=O)Nc3ccc4c(c3)OCO4)n2)cc1OC, which Potency is on record?
**A.** inactive

**Q.** For O=C(c1ccc(Cn2cc([N+](=O)[O-])cn2)o1)N1CCCC1, which Potency is on record?
**A.** inactive

**Q.** For Cc1cccc(CN2CCN(C3CN(Cc4cn(Cc5cc(C)cc(C)c5)nn4)S(=O)(=O)C3)CC2)c1 (stereo not drawn), which Potency is on record?
**A.** 16.4 µM (active)

**Q.** Which Potency does the source give for Cc1ccc(S(=O)(=O)NN=C2CC(C)(C)CC(=O)C2(C)C)cc1 here?
**A.** inactive

**Q.** For Cc1ccc(S(=O)(=O)N2CCN(C)CC2)cc1C(=O)NC1CCCCC1, which Potency is on record?
**A.** inactive

**Q.** With O=S(=O)(c1ccc(F)cc1)N1CCN(C(=S)NC2CCCC2)CC1 as the compound, how does the Potency read?
**A.** inactive

**Q.** Which Potency does the source give for CCCCC(=O)N(c1ccc(OC)cc1)C1C=CS(=O)(=O)C1 (stereo not drawn) here?
**A.** inactive

**Q.** Which Potency does the source give for Cc1ccc(-c2ccc(CN3C(C(C)C)C(=O)N(Cc4cn(CCC5OCCCO5)nn4)CCS3(=O)=O)cc2)cc1 (stereo not drawn) here?
**A.** 11.6 µM (active)

**Q.** Which Potency does the source give for COCC1CCN(C(=O)C2CCC(=O)N(CC3CCCCC3)C2)CC1 (stereo not drawn) here?
**A.** inactive

**Q.** Which Potency does the source give for CC1(C(=O)NS(=O)(=O)c2cccs2)CCN1C(=O)Cc1ccc(-c2ccccc2)cc1 (stereo not drawn) here?
**A.** inactive

**Q.** For O=C(O)c1ccc(NS(=O)(=O)c2cccc3nsnc23)cc1, which Potency is on record?
**A.** inactive

**Q.** Which Potency does the source give for CCOc1ccccc1NC(=O)Cn1c(=O)n(Cc2ccccc2)c(=O)c2c(C)c(C(=O)N(C)C)sc21 here?
**A.** inactive

**Q.** For CC(=O)Nc1ccc(S(=O)(=O)Nc2cc(C)cn(Cc3ccc(C)cc3)c2=O)cc1, which Potency is on record?
**A.** 11.6 µM (active)

**Q.** With O=C(O)c1cc(S(=O)(=O)N(Cc2ccccc2)c2cccc(C(F)(F)F)c2)ccc1Cl as the compound, how does the Potency read?
**A.** inactive

**Q.** With COc1cc(/C=N/N=C(\N)c2nonc2N)cc(OC)c1OC as the compound, how does the Potency read?
**A.** inactive

**Q.** For Cc1ccc(CSCCNC(=O)CN(c2ccc(F)cc2)S(C)(=O)=O)cc1, which Potency is on record?
**A.** inactive

**Q.** Which Potency does the source give for CC[C@H](C)CCCCC(=O)N[C@@H](CCN)C(=O)N[C@H](C(=O)N[C@@H](CCN)C(=O)N[C@H]1CCNC(=O)[C@@H]([C@H](C)O)NC(=O)[C@H](CCN)NC(=O)[C@H](CCN)NC(=O)[C@H](CC(C)C)NC(=O)[C@@H](CC(C)C)NC(=O)[C@H](CCN)NC1=O)[C@@H](C)O (HELM PEPTIDE1{[CC[C@H](C)CCCCC(=O)[*:2]].[Dab].T.[Dab].[Dab].[Dab].[dL].L.[Dab].[Dab].[dT]}$PEPTIDE1,PEPTIDE1,5:R3-11:R2$$$V2.0) here?
**A.** inactive

**Q.** Which Potency does the source give for O=C1CCCc2c1[nH]c1ccc(Br)cc21 here?
**A.** inactive

**Q.** Which Potency does the source give for Cn1c(C(=O)NCCc2ccsc2)cc2c(=O)n(C)c3ccccc3c21 here?
**A.** 16.4 µM (active)

**Q.** For CC(=O)Nc1ccc(NC(=O)CSc2nnnn2-c2ccccc2F)cc1, which Potency is on record?
**A.** inactive

**Q.** Which Potency does the source give for COc1cc(/C=C/C(=O)OCC(=O)NC2CC2)cc(OC)c1OC here?
**A.** inactive

**Q.** With CC(=O)N1c2ccccc2CC1C(=O)N1CCN(c2ccc(F)cc2)CC1 (stereo not drawn) as the compound, how does the Potency read?
**A.** inactive

**Q.** Which Potency does the source give for C[C@H]1CN([C@@H](C)CO)C(=O)c2cc(-c3cccc(F)c3)cnc2O[C@@H]1CN(C)S(C)(=O)=O here?
**A.** inactive

**Q.** With COc1cc(NC(=O)c2cccs2)ccc1NC(=O)c1ccccc1Cl as the compound, how does the Potency read?
**A.** inactive

**Q.** For CCc1nc(-c2cc(S(=O)(=O)N3CCN(c4ccc(OC)cc4)CC3)ccc2OC)no1, which Potency is on record?
**A.** inactive

**Q.** With Cc1ccc(C(=O)N/C(=C/c2cccs2)C(=O)N2CCCCC2)cc1 as the compound, how does the Potency read?
**A.** inactive

**Q.** For CC(C)CCn1c(=O)c2c(nc3n2CCCN3Cc2ccccc2)n(C)c1=O, which Potency is on record?
**A.** 20.6 µM (active)

**Q.** Which Potency does the source give for CCCCCC(=O)Nc1ccc(-c2cn3cccnc3n2)cc1 here?
**A.** inactive

**Q.** With COc1ccc2c(c1)c(=Cc1ccc(N(C)C)cc1)c1cc(-c3ccccc3)[n+](C)n12 as the compound, how does the Potency read?
**A.** 0.92 µM (active)

**Q.** With CC(Nc1nc(N2CCCC2)nc2ccccc12)c1ccccc1 (stereo not drawn) as the compound, how does the Potency read?
**A.** 20.6 µM (active)

**Q.** With COc1ccc(/C=C/C(=O)Nc2ccc(C34CC5CC(CC(O)(C5)C3)C4)cc2)cc1OC as the compound, how does the Potency read?
**A.** 1.3 µM (active)

**Q.** For COC(=O)C1=C(C)NC(=O)CC1c1ccccc1OC (stereo not drawn), which Potency is on record?
**A.** inactive

**Q.** Which Potency does the source give for COc1ccccc1-c1nc(C#N)c(N2CCC(C(N)=O)CC2)o1 here?
**A.** inactive

**Q.** With Cn1ccs/c1=N\S(=O)(=O)c1ccc(C(C)(C)C)cc1 as the compound, how does the Potency read?
**A.** inactive

**Q.** Which Potency does the source give for COc1ccc(C(=O)N2CCC3(CCCN(C(c4ccccc4)c4ccccc4)C3)CC2)cc1 here?
**A.** inactive

**Q.** For CN(CCc1ccccn1)C1CCCN(S(=O)(=O)c2ccccc2Cl)C1 (stereo not drawn), which Potency is on record?
**A.** inactive

**Q.** With Cc1ccc(C(=O)CCC(=O)N(C)CC(=O)Nc2c(Cl)cccc2Cl)cc1 as the compound, how does the Potency read?
**A.** inactive
